Among all 2,100 compounds or so, about 650 (31%) were called active. Another 16% or so got no clear call; they are omitted. Calls come from the whole dose curve; as a rule, active = well fitted inhibition curve with a large enough effect; inconclusive = small, poorly fitted or top-dose-only effect; inactive = flat fitted curve, though single readings scatter. Some of the results follow. Where a call stands in place of a potency, no number is given.
Potency is the fitted concentration of half-maximal effect.

The assay can be described thus: qHTS for inhibitors of Vif-A3G interactions: Cherry picks. Note: nearly all actives have a fitted effect of over 80% in size. The conditions noted are these: HeLa A3G-eYFP + Vif (tagged APOBEC3G with the HIV-1 protein that degrades it), 24 h; Potency: eYFP fluorescence increase; series mostly up to 36.9 µM. Summed up: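 HeLa cells stably expressing A3G-eYFP and Vif, cultured overnight then exposed to compounds at several concentrations for 24 hours at 37 C, 5% CO2; cellular yellow fluorescence (488 nm ex, 500-530 nm em) imaged on Acumen, MG132 positive control.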
On to `CC(=O)Nc1cccc(-c2ccnc3c2CC(C(=O)Nc2ccc(Cl)cc2)O3)c1` (stereo unspecified), for which the Potency result was “inactive”.
Take `COc1ccccc1/C=N/NC(=O)c1cc2c(OC)c(OC)ccc2[nH]1`: the Potency entry was “inactive”.
To `Cc1ccc(N=Cc2c(O)n(-c3nccs3)c(=O)c3ccccc23)c(C)c1` belongs 16.4 µM (active); to `Cc1ccc(NC(=O)C2CCN(S(=O)(=O)c3ccc(Cl)c(C(F)(F)F)c3)CC2)nc1`, “inactive”.
Consider `CCOc1cc(/C=C2\CCC/C(=C\c3cc(Cl)c(O)c(OCC)c3)C2=O)cc(Cl)c1O`, for which the Potency is 12.5 µM (active).
To `NC(=O)CSc1nc2c(sc3ccccc32)c(=O)n1CCCC(=O)NCC1CCCO1` (stereo unspecified) belongs “inactive”.
In the case of `O=C1c2cccc3c(N4CCCCC4)ccc(c23)C(=O)N1c1cccc(O)c1` it was “inactive”; in that of `COc1ccc(C(=O)/C=C2/c3ccccc3CC(C)(C)N2C)cc1`, “inactive”; in that of `Cn1c(=O)c2cc(NC(=O)NCc3ccc(F)cc3)ccc2n1C/C=C/c1ccccc1`, “inactive”.
To `C/C(=N\NC(=O)c1c(Cl)c(C)nn1C)c1ccc(NC(=O)C2CCC2)cc1` belongs “inactive”.
For the compound `CC1(C)CCN2CCC(C)(C)c3c(O)ccc1c32`, the Potency is 14 µM (active).
To `Cn1c(=S)c2[nH]c(SCCN3CCCC3)nc2n(C)c1=O` belongs “inactive”; to `CCCCCCc1cc2cc(-c3nnc(-c4ccccc4OC)o3)c(=O)oc2cc1O`, 3.53 µM (active); to `COc1ccccc1/C=C/C=N/n1c(-c2ccc(C)cc2)n[nH]c1=S`, “inactive”.
Turning to `CN1CCCc2cc(/C=C/c3ccnc4ccccc34)ccc21`, the Potency was 5.17 µM (active).
Turning to `CC(=O)Nc1ccc(S(=O)(=O)N2c3ccccc3C(C)=CC2(C)C)cc1`, the Potency result was “inactive”.
In the case of `C=CCN1C=CC(=CC=C(C#N)C#N)C=C1` it was 14 µM (active); in that of `C=CCN1C(=O)/C(=C2/Sc3ccc(OC)cc3N2C)SC1=Nc1cccc(O)c1`, 18.4 µM (active); in that of `CS(=O)(=O)Nc1ccc(C2=NN(S(C)(=O)=O)C(c3ccc4nccnc4c3)C2)cc1` (stereo unspecified), “inactive”.
With `COc1ccc(-n2nnnc2-c2cccc(OC)c2)cc1`, the Potency entry is “inactive”.
To `Cc1ccc(S(=O)(=O)CCSc2nc(C)cc(C(F)(F)F)c2C#N)cc1` belongs 14 µM (active).
Take `Cn1cc(/C=C2\SC(=O)N(c3ccccc3)C2=O)c2ccccc21`: the Potency was 20.6 µM (active).
In the case of `Nc1c(C(=O)N/N=C/c2ccccc2Cl)oc2nc(-c3ccccc3)cc(-c3ccco3)c12`, the Potency is 5.8 µM (active).
To `CCOc1cc(C(=O)NN=C2CCCC2)cc(OCC)c1OCC` belongs “inactive”.
As for `O=C1CC(c2cc(F)ccc2F)c2cc3c(cc2N1)CCC3` (stereo unspecified), the Potency entry is “inactive”.
In the case of `CS(=O)(=O)N1N=C(c2ccccc2)CC1c1ccc2c(c1)OCO2` (stereo unspecified) it was 14 µM (active); in that of `COCCN1C(=O)/C(=C/c2ccc(N3CCCC3)cc2)SC1=S`, 4.61 µM (active).
To `CCCCN(CCC(=O)O)c1ccc(/C=C/c2ccnc3ccccc23)cc1` belongs 18.4 µM (active).
In the case of `Clc1ccc(-c2csc3ncnc(Sc4nnnn4C4CC4)c23)cc1` it was “inactive”; in that of `CCN(CC)c1ccc2cc(-c3nc(-c4cc(OC)c(OC)c(OC)c4)no3)c(=O)oc2c1`, 0.58 µM (active).
Regarding `CCCC1=Nc2cc(C(=O)NCc3ccco3)ccc2Sc2ccccc21`, the Potency entry is “inactive”.
To `CS(=O)(=O)Nc1cccc(C2=NN(S(C)(=O)=O)C(c3ccc4c(c3)OCO4)C2)c1` (stereo unspecified) belongs “inactive”.
In the case of `COC(=O)CCS(=O)(=O)c1nc(-c2ccccc2)cc(C(F)(F)F)n1` it was “inactive”.
In the case of `N#C/C(=C/c1ccc(N2CCCCC2)o1)c1cccc(F)c1` it was 8.2 µM (active); in that of `CSc1nc2ccccc2cc1/C=C(\C#N)c1ccccc1`, “inactive”; in that of `Cc1cccc(/C=C/C(=O)c2ccc([N+](=O)[O-])o2)c1`, “inactive”.
For `O=C(c1ccccc1F)n1c2c(c3ccccc31)CCCC2`, the Potency entry was “inactive”.
In the case of `Cc1cc(N2CCN(C)CC2)ccc1NC(=O)c1c2c(nc3ccccc13)CCN(Cc1ccccc1)C2` it was “inactive”; in that of `CN(C)CCNc1ccc2ncn3c4ccc(O)cc4c(=O)c1c23`, 20.6 µM (active).
To `COc1cc(C(=O)c2ccc3c(c2)OCO3)cc(OC)c1OC` belongs “inactive”; to `Cc1ccc(NC(=O)/C(C#N)=C\c2ccc(-c3ccc(Cl)cc3)o2)c(C)c1`, 7.31 µM (active).
To `COc1cc(C2C(C#N)=C(N)Oc3cc(O)ccc32)cc(OC)c1OC` (stereo unspecified) belongs “inactive”.
In the case of `COc1cc(/C=C2\SC(=S)N(NC(=O)c3ccccc3O)C2=O)ccc1O`, the Potency was 23.1 µM (active).
In the case of `N#C/C(=C\c1ccc(N2CCOCC2)o1)C(=O)NC1CCCCC1` it was 15.8 µM (active).
Take `Cc1nnc(NC(=O)c2sc3nc(-c4cccs4)cc(C(F)(F)F)c3c2N)s1`: the Potency is 9.2 µM (active).
To `COc1cc2c(cc1OC)C1=CC(=O)C(=O)N1C(C)(C)C2` belongs 17.7 µM (active).
As to `c1ccc(C2CNCc3c2ccc2ccccc32)cc1` (stereo unspecified), the Potency result is “inactive”.
In the case of `COc1ccc(NC(=O)C2(C)Cc3c(-c4ccc5c(c4)OCO5)ccnc3O2)cn1` (stereo unspecified) it was “inactive”.
To `O=C(CSc1ccccc1)Nc1nc2ccccc2[nH]1` belongs “inactive”; to `O=C(/C=C/c1cccs1)NCc1ccc2c(c1)OCO2`, “inactive”; to `COc1cccc(Cn2c(-c3nonc3N)nc3ccccc32)c1`, “inactive”.
`CCOc1ccc(Br)cc1C(=O)Nc1ccc(C(=O)NCC(C)C)cc1`: the Potency was 6.51 µM (active).
To `CNC(=O)C(Sc1nc(C)nc2c1oc1ccccc12)C(C)=O` (stereo unspecified) belongs “inactive”; to `COc1ccc(-c2nc3cnccn3c2NC2CCCCC2)cc1-c1cccc(Cl)c1`, “inactive”; to `COc1cc(/C=C2/CCC/C(=C\c3cc(O)c(OC)c(Cl)c3)C2=O)cc(Cl)c1O`, 18.4 µM (active).
For `C=CCn1c(SCc2c(C)noc2C)nc2cc(C(=O)O)ccc2c1=O`, the Potency result is “inactive”.
In the case of `CC1(C)Cc2c(sc3ncnc(NNC(=S)NCc4ccccc4)c23)CO1` it was “inactive”; in that of `COC(=O)c1cc(C(=O)N2CCN(c3ccccc3OC)CC2)cc([N+](=O)[O-])c1`, “inactive”; in that of `O=C(Cn1cnc2c(cnn2-c2ccc(F)cc2)c1=O)NCc1ccco1`, “inactive”.
To `COC(=O)c1cccc(NS(=O)(=O)c2ccc(OC)cc2)c1C` belongs “inactive”; to `COc1cccc(CNCCSc2nnnn2C)c1OCc1ccc(F)cc1`, “inactive”; to `COc1ccc(S(=O)(=O)Nc2cccc3ccccc23)cc1`, “inactive”.
To `C=CCN1C(=O)C2(NNc3ccccc3O2)c2ccccc21` (stereo unspecified) belongs 12.5 µM (active); to `O=C(N/N=C/C=C/c1ccco1)c1ccncc1`, “inactive”.
As for `Cn1c2ccccc2c2ccc3c(c21)C(=O)C=CC3=O`, the Potency result was “inactive”.
To `COc1ccc(C(=O)c2sc3nc(C)cc(-c4cccs4)c3c2N)cc1` belongs 18.4 µM (active); to `COC(=O)C1=C(Nc2ccc(C)cc2)C=C(C)C(C(=O)OC)C1c1cccc(OC)c1` (stereo unspecified), “inactive”; to `CCOc1ccc2nc(N3C(=O)/C(=C/c4ccc(Cl)cc4)NC3=S)sc2c1`, 11.6 µM (active).
In the case of `O=c1[nH]c(-c2cccnc2)nc2sc(-c3ccccc3)cc12` it was “inactive”.
In the case of `CN(C)c1ccc(/C=C/c2nc3ccccc3c(=O)n2CCO)cc1` it was 18.4 µM (active).
On to `CC(O)CN(CC(C)O)c1ccc2c(c1)Cc1cc([N+](=O)[O-])ccc1-2` (stereo unspecified), for which the Potency was 3.26 µM (active).
On to `COc1cccc(Cn2c(-c3nonc3NC(C)=O)nc3ccccc32)c1`, for which the Potency result is “inactive”.
To `COc1ccc(-c2cc(NC=O)c3ncc(-c4ccc(C(C)=O)cc4)n3c2)cc1OC` belongs “inactive”.
To `N#CC1=C(N)Oc2cc(N)ccc2C1c1cccc(F)c1` (stereo unspecified) belongs “inactive”; to `COc1cccc(/C=N/n2c(C3CCCCC3)n[nH]c2=S)c1O`, “inactive”; to `CCOc1cc(S(=O)(=O)NCc2ccc(OC)cc2)c(OCC)cc1-n1cnnn1`, “inactive”.
To `Cc1csc(NC(=O)CCC(=O)N(CC(=O)NC2CCCC2)Cc2ccccc2)n1` belongs “inactive”.
As to `CN(C)c1ccc(/C=C2\NC(=S)N(Cc3ccccc3)C2=O)cc1`, the Potency was 9.94 µM (active).
Take `FC(F)(Cl)c1nnc2ccc(Cl)nn12`: the Potency entry was “inactive”.
In the case of `CN1/C(=C\C=C(/C#N)C(=O)Nc2ccccc2F)C(C)(C)c2ccccc21` it was 9.2 µM (active); in that of `CN(C)C=Nc1c(Br)cc(Br)c2nonc12`, 9.2 µM (active); in that of `O=[N+]([O-])c1ccccc1SNc1ccccc1`, “inactive”.
To `CSc1nsc(/C=C/Nc2ccc(O)cc2C)c1C#N` belongs 20.6 µM (active); to `CC(C)n1cc(NC(=O)c2cc(-c3ccccc3)on2)cn1`, “inactive”.
To `Cc1ccc(O)c(NC(=O)c2cc(-c3ccccc3O)no2)c1` belongs 20.6 µM (active); to `CC1CCN(C(=O)C(C)Sc2nc(-c3ccccc3)cc(C(F)(F)F)n2)CC1` (stereo unspecified), “inactive”; to `Cc1cccc(Cn2c(=O)n(CCCC(=O)NCc3ccco3)c(=O)c3ccccc32)c1`, “inactive”.
As to `COc1ccccc1-c1cc(NC=O)c2ncc(-c3cccc(C(=O)N(C)C)c3)n2c1`, the Potency entry was “inactive”.
`O=C(N/N=C/c1cccc2ccccc12)c1cc2ccccc2o1`: the Potency result was “inactive”.
To `COc1ccc2nc3sc(C(=O)Nc4cc(Cl)c(OC)cc4OC)cc3cc2c1` belongs “inactive”; to `CC(=O)N/N=C/c1cc(C(C)(C)C)cc(/C=N/NC(C)=O)c1O`, 23.1 µM (active).
To `CC(CC(=O)Nc1ccc2c(c1)c(=O)n(C)n2-c1ccccc1)c1ccccc1` (stereo unspecified) belongs “inactive”; to `C=CCNC(=S)N/N=C(\C)c1ccc(OC)cc1`, “inactive”.
In the case of `CCNC(=S)N/N=C(\C)c1ccc(N2CCOCC2)cc1` it was “inactive”.
With `CC1(C)Cc2nc3sc4c(=O)n(CC(=O)NCc5ccccc5)cnc4c3cc2CO1`, the Potency result is “inactive”.
`CCOc1ccccc1Nc1nnc(-c2cc3cc(OC)ccc3oc2=O)s1`: the Potency was 7.31 µM (active).
In the case of `CN(C)c1ccc(/C=N/NC(=O)c2ccccc2Cl)cc1` it was “inactive”; in that of `Cc1cccc(N=C2NC(=O)/C(=C/c3cccn3C)S2)c1`, “inactive”; in that of `O=C(c1ccccc1)C(CN1CCCCC1)c1ccccc1` (stereo unspecified), “inactive”.
In the case of `COc1ccc(NC(=O)c2c(C)noc2-c2snnc2C)cc1` it was “inactive”; in that of `O=C(O)Cc1sc(NC2CCCCC2)nc1-c1ccc(Cl)cc1`, “inactive”; in that of `Cc1cc(C)cc(NC(=S)NC(=O)C2CC2)c1`, “inactive”.
As for `Cc1cccc(N2CCN(Cc3cn(C)nc3-c3ccccc3F)CC2)n1`, the Potency entry is “inactive”.
With `CCS(=O)(=O)Nc1cccc(C2=NN(C(=O)c3ccco3)C(c3ccco3)C2)c1` (stereo unspecified), the Potency result is “inactive”.
To `COc1cccc(N2CC(O)=C(c3nc4ccccc4s3)C2=N)c1` belongs “inactive”.
`O=S(=O)(Nc1cc(Sc2ncn[nH]2)c(O)c2ccccc12)c1ccccc1`: the Potency result was “inactive”.
In the case of `O=C(NCc1ccc2c(c1)OCO2)c1cc([N+](=O)[O-])ccc1N1CCCCC1` it was “inactive”; in that of `COc1ccc(C(=O)c2ccc(OC)c(OC)c2OC)cc1`, “inactive”.
To `COc1ccc(NC(=O)c2ccc3c(c2)c(C)c(C)n3Cc2ccc(F)cc2)cc1` belongs “inactive”; to `CC(=O)Nc1ccc2c(c1)Cc1ccc(Cl)cc1-2`, “inactive”; to `COc1ccc(-c2cnc3c(NC=O)cc(-c4ccccc4)cn23)cc1OC`, “inactive”.
To `O=C(Nc1nc(-c2ccccn2)cs1)C1CCCC1` belongs “inactive”; to `Cc1ccc2nc(NS(=O)(=O)c3ccc(Cl)cc3)c(Nc3ccc(C(=O)O)cc3)nc2c1`, “inactive”; to `CCC(=O)Nc1ccccc1-c1nc2ccccc2n(C(C)C(=O)Nc2ccc(OC)cc2)c1=O` (stereo unspecified), 18.4 µM (active).
`Cc1cccc(OCCOc2ccccc2C=C(C#N)C#N)c1`: the Potency entry is “inactive”.
Regarding `COc1ccc(Cn2c(=O)cc(N)n(-c3ccccc3C)c2=O)cc1`, the Potency entry is “inactive”.

Values taken from PubChem BioAssay AID651812 (National Center for Advancing Translational Sciences (NCATS), 2012).
